The results in this text go back to PubChem BioAssay (NCATS).

Test [1] can be described thus: Viability qHTS for spleen associated tyrosine kinase inhibitor (SYKi) naive MV4-11 cells (AID 1963823). Further: nearly all actives have a fitted effect of over 40% in size. A digest of the protocol: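 Viability of MV4-11 AML cells lacking prior SYK inhibitor exposure is scored by CellTiter-Glo luminescence following 72 hr compound incubation at 37 C, 5% CO2, seeded at 500 cells per well.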
A short description of test [2]: Viability qHTS for spleen associated tyrosine kinase inhibitor (SYKi) drug resistant MV4-11 cells (AID 1963824). Further: nearly all actives have a fitted effect of over 35% in size. Summed up:
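CellTiter-Glo luminescence, read 10 min after reagent addition, reports viability after a 72 hr compound exposure. Cells are an MV4-11 line made resistant to SYK inhibition, seeded at 500 per well onto compound-containing plates.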

Results filed as inconclusive are left out. Unmarked numbers belong to inactive results. Calls of active or inactive are those of the source. The call rests on the fitted dose curve; in most records, active means well fitted cell-killing curve with a large enough effect; inconclusive means small, poorly fitted or top-dose-only effect, or effect the other way; inactive means no such curve, though single readings can be large or run the other way.
Potency means the concentration at half of the fitted maximal effect.

Consider `C[C@]12CC[C@H](O)C[C@H]1CC[C@@H]1[C@@H]2[C@H](O)C(=O)[C@]2(C)[C@@H](c3ccc(=O)oc3)CC[C@]12O`, for which the Potency in test [1] was 0.0103 µM (active); in test [2] it was 0.0092 µM (active).
`O=C1N[C@@H](Cc2ccccc2)CN2CCCC[C@@H]12`: the Potency result in test [1] and in test [2] was “inactive” in each case.
`CC(=O)O[C@H]1C[C@@H](C)O[C@H]2O[C@@H]3CC4CC[C@@H]5C(CC[C@]6(C)[C@@H](C7=CC(=O)OC7)CC[C@]56O)[C@@]4(C=O)C[C@H]3O[C@]21O` (some centres undefined): the Potency in test [1] is 0.0432 µM (active); in test [2], 0.0485 µM (active).
Regarding `CCC(=O)O[C@@H]1C=C2CCC3C(CCC4(C)C3CC[C@@H]4OC(=O)CC)C2CC1` (some centres undefined), the Potency entry in test [1] and in test [2] was “inactive” throughout.
`CC12CCC3C(CCC4(O)CC(O)CCC34C=O)C1(O)CCC2C1=CC(=O)OC1` (centres undefined): the values for the Potency in test [1] and in test [2] were 0.366 µM (active) and 0.231 µM (active), respectively.
For the compound `COCC(C(=O)OC1CC2CCC(C1)N2C)c1ccccc1` (centres undefined), the Potency entry in test [1] and in test [2] was “inactive” each time.
In the case of `C[C@@H]1Cc2c(Cl)cc(C(=O)N[C@@H](Cc3ccccc3)C(=O)O)c(O)c2C(=O)O1`, the results for the Potency in test [1] and in test [2] were 0.718 µM (active) and 0.286 µM (active), respectively.
On to `C[C@@H]1C(=O)O[C@H]2[C@H](O)[C@@]34[C@@H]5OC(=O)[C@@]3(O[C@@H]3OC(=O)[C@@H](O)[C@@]34[C@H](C(C)(C)C)[C@H]5O)[C@@]12O`, for which the Potency result in test [1] and in test [2] was “inactive” throughout.
Take `COC[C@@H]1OC(=O)c2coc3c2[C@]1(C)C1=C(C3=O)[C@H]2CC[C@H](O)[C@@]2(C)C[C@@H]1OC(C)=O`: the Potency in test [1] is 8.2 µM (active); in test [2] it was 6.51 µM (active).
As to `C[C@]12CC[C@@H](O)C[C@@H]1CC[C@@H]1[C@@H]2CC[C@]2(C)C(=O)[C@@H](Br)C[C@@H]12`, the Potency is 16.4 µM (active) in test [1] and 11.6 µM (active) in test [2].
Regarding `COc1ccc(CN(C(=O)[C@@H](N)Cc2c(C)cc(C(N)=O)cc2C)[C@@H](C)c2ncc(-c3ccccc3)[nH]2)cc1C(=O)O`, the Potency entry in test [1] and in test [2] was “inactive” in each case.
In the case of `C[C@]12CC[C@H]3[C@@H]([C@H](O)CC4=CC(=O)CC[C@@]43C)[C@@H]1CC[C@@H]2O`, the Potency result in test [1] and in test [2] was “inactive” throughout.
Regarding `CC1=CC2/C=C(\C)CCC(O)C(O)/C=C/C(=O)OC23C(=O)NC(CC(C)C)C3C1C` (centres undefined), the Potency in test [1] and in test [2] was 7.96 µM (active) throughout.
Regarding `CC1=C[C@H]2O[C@@H]3[C@H](O)[C@@H](O)[C@](C)([C@@]2(CO)C[C@@H]1O)[C@]31CO1`, the Potency in test [1] is 0.82 µM (active); in test [2], 0.731 µM (active).
As to `COC(=O)[C@@]1(C)C(=O)C=C[C@]2(C)c3c(O)cc(C(C)C)cc3[C@H](O)[C@@H](OC(C)=O)C12` (some centres undefined), the Potency in test [1] is 11.2 µM (active); in test [2] it was 8.93 µM (active).
`COC1CC(O[C@H]2CC[C@@]3(C)C(=CCC4C3C(O)[C@@H](O)[C@]3(C)[C@@H](C(C)=O)CC[C@]43O)C2)OC(C)C1OC1CC(OC)C(OC2OC(C)C(O)C(O)C2O)C(C)O1` (some centres undefined): the viability (% of control) in test [1] is 67.1% [at 9.25 µM]. Further, in test [2], the viability, % of control was 103% [at 9.25 µM].
Regarding `COC(=O)N1CCN(C(=O)Cc2ccc(Cl)c(Cl)c2)[C@@H](CN2CCCC2)C1`, the Potency result in test [1] and in test [2] was “inactive” in each case.
Turning to `COC1CC(OC2CCC3(C)C(CCC4C3CCC3(C)C(C5=CC(=O)OC5)C(OC(C)=O)CC43O)C2)OC(C)C1OC1OC(CO)C(O)C(O)C1O` (centres undefined), the Potency in test [1] was 0.769 µM (active); in test [2], 0.485 µM (active).
For `C=C1[C@@]23C(=O)O[C@H](C)[C@]24O[C@@]2(C(=C)[C@]5(C=CC(=O)OC5(C)C)CC[C@]32C)[C@H](O)[C@@]1(C)OC4=O` the same measures were “inactive” and “inactive”.
Consider `N#CC(OC1OC(COC2OC(CO)C(O)C(O)C2O)C(O)C(O)C1O)c1ccccc1` (centres undefined), for which the Potency entry in test [1] and in test [2] was “inactive” throughout.
Regarding `CN1C(=O)[C@@H](Cc2c[nH]c3ccccc23)N=C(c2ccccc2F)c2ccccc21`, the Potency in test [1] and in test [2] was 20.6 µM (active) each time.
Consider `C/C1=C/C[C@@H](/C(C)=C/c2csc(C)n2)OC(=O)C[C@H](O)C(C)(C)C(=O)[C@H](C)[C@@H](O)[C@@H](C)CCC1`, for which the Potency in test [1] and in test [2] was 0.0332 µM (active) throughout.
For `O=C(O)P(=O)(O)O`, the Potency result in test [1] and in test [2] was “inactive” each time.
On to `C=C[C@H]1[C@H](O[C@@H]2O[C@H](CO)[C@@H](O)[C@H](O)[C@H]2O)OC=C2C(=O)OCC[C@H]21`, for which the Potency entry in test [1] and in test [2] was “inactive” in each case.
On to `C[C@H]1O[C@@H](n2cnc3c(N)ncnc32)C[C@@H]1O`, for which the Potency entry in test [1] and in test [2] was “inactive” in each case.
As to `CC1=CC2OC3CC(O)[C@](C)([C@@]2(C)C(O)C1=O)[C@]31CO1` (some centres undefined), the Potency in test [1] and in test [2] was 1.84 µM (active) throughout.
For `COc1ccc(CCNCc2ccc(OC)c3ccccc23)cc1`, the Potency in test [1] was 9.2 µM (active); in test [2], 8.2 µM (active).
